The record followed here is PubChem BioAssay AID896 (National Center for Advancing Translational Sciences (NCATS), 2007).

This is one part of the list. Records with an inconclusive call do not appear.

The assay can be described thus: Confirmation Concentration-Response Assay for Allosteric/Competitive Inhibitors of Caspase-1. The conditions noted are these: purified caspase-1, fluorogenic substrate cleavage; compound fluorescence baseline read; at 57.5 µM. An excerpt:
NIH Molecular Libraries Screening Centers Network [MLSCN]
NIH Chemical Genomics Center [NCGC]
PI Name: Dr. James Wells,
Dr. Enrique Perez-Paya, Dr.Janice Williams, Dr. Dennis Wolan, a person
The caspases (Cysteine Aspartyl Protease) comprise a related family of 14 dimeric proteases that are critical mediators of apoptosis (programmed cell death) and inflammation. The caspases represent an important class of drug targets for stroke, ischemia, cancer and inflammatory diseases. […] One goal of this project was to identify compounds that act as allosteric inhibitors via stabilizing the procaspase form of the enzyme. […]
The biochemical assay was configured using purified caspase 1 at a high enzyme concentration to promote formation of the homodimers and thus facilitate the identification of allosteric inhibitors. […] After initiation of the assay with substrate the plates were rapidly read using an automated robotic system (Kalypsys, Inc.) to maintain consistent timing. […] Product formation was also measured after 1 hour. […]
Caspase 1 was prepared in buffer (50 mM HEPES pH 7.5, 50 mM KCl, 200 mM NaCl, 10 mM DTT, 0.1% CHAPS) at a concentration of 66.6 nM and 3 uL was dispensed to all wells using black solid Kalypsys 1536-well plates. […] The plates were then exposed using 405 nm excitation/520 nm emission filters for 4 sec and read at 20 sec intervals for 3 min. […]
Take `Cc1nc2c(C(=O)NCc3ccc4c(c3)OCO4)c[nH]n2c(=O)c1Cc1ccccc1F`: the baseline fluorescence was -1.24%.
